Hits are enriched below; roughly 17% of the tested compounds scored in any of these assays.
DT40 TDP1 no CPT: qHTS for Inhibitors of human tyrosyl-DNA phosphodiesterase 1 (TDP1): qHTS in cells in absence of CPT; 15% of 420,000 active; DT40 Tdp1-/- hTDP1 cells, no CPT, ATP luminescence, 48 h; Potency, µM (top dose mostly 46.2 µM), actives largely listed as inhibitors; note: nearly all actives have a fitted effect of over 55% in size
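No-CPT arm: Tdp1-/-;hTDP1 DT40 cells (400/well) plus compounds, incubated ≥48 hr at 37 °C. Readout CellTiter-Glo luminescence.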
ATXN2 expr inh: inhibitors of ATXN2 expression | AID 1745845 | HEK-293 ATXN2-luciferase reporter, luminescence, 24 h | Potency, µM (top dose mostly 57 µM), most hits filed as inhibitors | 0.72% of 360,000 active; note: nearly all actives have a fitted effect of over 55% in size
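qHTS (up to 57 uM final) was run with 24 h compound exposure of reporter cells at 37 °C. Each well was multiplexed: SteadyGlo luminescence measured ATXN2-luciferase expression after a fluorogenic Gly-Phe-AFC viability readout (25 uM final).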
HepG2 tox-1: HepG2 cytotoxicity, counter-screen for TGF-b inhibitors. HepG2 CAGA-GFP viability, ATP luminescence, 18 h. Potency, µM (top dose mostly 46.1 µM), hits mostly cytotoxic. 0.76% of 410,000 active
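CellTiter-Glo luminescence gave cytotoxicity after 18 hours at 37 degrees C. The cells were HepG2 CAGA-GFP in 1% FBS DMEM, stimulated with 500 pg/mL TGF-beta after compound addition. %Activity was normalised to no-cell wells (complete cell-killing) and DMSO (no toxicity), and curves were fitted and classified.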
S2 tox: viability counter-screen for ATXN expression inhibitors; 0.49% of 400,000 active; Potency, µM (doses to about 56.7 µM), usual class: cytotoxic; AID 651635; S2 cells (HEK-293 line with an ATXN2-luciferase reporter) viability, CellTiter-Fluor protease fluorescence, 24 h; note: nearly all actives have a fitted effect of over 40% in size
TDP1 cell CPT: growth inhibition of DT40 Tdp1-/-;hTDP1 cells with camptothecin (screen for TDP1 inhibitors); chicken DT40 Tdp1-/-;hTDP1 cells + 20 nM CPT, ATP luminescence, 48 h; Potency, µM (top dose mostly 46.2 µM), actives largely listed as inhibitors; 12% of 420,000 active; AID 686979; note: nearly all actives have a fitted effect of over 55% in size
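Chicken DT40 Tdp1-/- cells stably complemented with human TDP1 were seeded at 400 cells/well in medium containing 20 nM camptothecin, exposed to pin-transferred compounds, and grown at 37 °C for at least 48 hr. Viability was read as ATP luminescence.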
TGFb SMAD3 inh: TGF-b pathway inhibition | Potency, µM (series often up to 46.1 µM), hits mostly inhibitors | AID 588855 | HepG2 CAGA-GFP TGF-b/SMAD3 reporter, GFP fluorescence, 18 h; TGF-beta stimulated, 500 pg/mL final | 1.2% of 410,000 active; note: nearly all actives have a fitted effect of over 65% in size
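HEPG2 CAGA-GFP cells (1000/well, DMEM with 1% FBS) were pre-incubated 2 h at 37 degrees C, given compound by pin tool, then stimulated with TGF-beta at 500 pg/mL final for 18 h before per-cell GFP fluorescence imaging.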
TGFb CAGA inh: TGF-b pathway inhibition, cherry-pick retest; shares compounds with TGFb SMAD3 inh; HepG2 CAGA-GFP TGF-b reporter, GFP fluorescence, 18 h; cells stimulated with TGF-beta, 500 pg/mL; Potency, µM (titrated, usually from 46.1 µM), actives largely listed as inhibitors; 63% of 1,600 active; note: nearly all actives have a fitted effect of over 65% in size
HepG2 tox-2: counter-screen for TGF-b inhibitors: cytotoxicity in HepG2 cells. shares compounds with TGFb SMAD3 inh. Potency, µM (doses to about 46.1 µM), usual class: inhibitors. HepG2 CAGA-GFP viability, ATP luminescence, 18 h; cells stimulated with TGF-beta, 500 pg/mL. AID 720535. 27% of 1,600 active; note: nearly all actives have a fitted effect of over 70% in size
CCL64 TGFb inh: blocks TGF-b signaling in CCL64 reporter cells | shares compounds with TGFb SMAD3 inh | AID 720536 | CCL64 CAGA-GFP reporter, TGF-b stimulated, GFP fluorescence, 18 h | 41% of 1,600 active | Potency, µM (doses to about 46.1 µM), actives largely listed as inhibitors; note: nearly all actives have a fitted effect of over 65% in size
TGFb COP inh: validation of TGF-b inhibitors in HepG2 COP promoter reporter | shares compounds with TGFb SMAD3 inh | HepG2 COP-GFP TGF-b reporter, GFP fluorescence, 18 h; cells stimulated by added recombinant TGF-beta | Potency, µM (highest dose often 46.1 µM), usual class: inhibitors | 3% of 1,600 active; note: nearly all actives have a fitted effect of over 70% in size
Each line names hits and unclear results; the compound was inactive in the other large screens (follow-up assays come after a bar, where shown). Calls come from the whole dose curve; as a rule, active = well fitted curve in the direction sought with a large enough effect; inconclusive = small, poorly fitted or top-dose-only effect, or another doubt; inactive = no such curve, though single readings can be large; an effect the other way counts as inactive or inconclusive.

CCCCN(CC)CCNC(=O)c1cc2c(=O)[nH]c3ccc(C)cc3c2s1	DT40 TDP1 no CPT inconclusive, TDP1 cell CPT inconclusive, TGFb SMAD3 inh inconclusive
O=C(c1ccc([N+](=O)[O-])s1)N1CCc2ccccc2C1	DT40 TDP1 no CPT inconclusive, S2 tox inconclusive, TDP1 cell CPT inconclusive, TGFb SMAD3 inh inconclusive | TGFb CAGA inh 23.1µM | HepG2 tox-2 inconclusive | CCL64 TGFb inh inconclusive | TGFb COP inh inactive
CCCN1CCN(CC2=C(C(=O)OCC)C(c3ccc(OC(C)C)cc3)NC(=O)N2)CC1 (centres undefined)	DT40 TDP1 no CPT inconclusive, TDP1 cell CPT inconclusive
CCC(=O)N1CCCC(C(=O)Nc2nc3ccccc3[nH]2)CC1 (centres undefined)	none
O=C(NCCc1ccccc1)C1(c2cccs2)CCOCC1	none
COc1ccc(Cc2cnc(N)s2)cc1	none
CC(C)C(=O)NC(c1cccc([N+](=O)[O-])c1)c1ccc2cccnc2c1O (centres undefined)	DT40 TDP1 no CPT 4.61µM, ATXN2 expr inh 2.67µM, S2 tox inconclusive, TDP1 cell CPT 4.61µM, TGFb SMAD3 inh 3.55µM | TGFb CAGA inh inconclusive | HepG2 tox-2 inconclusive | CCL64 TGFb inh 7.31µM | TGFb COP inh inactive
COc1cc2c(c(OC)c1OC)-c1ccc(SC)c(=O)cc1C(NC=O)CC2 (centres undefined)	DT40 TDP1 no CPT 0.164µM, S2 tox inconclusive, TDP1 cell CPT 0.13µM | TGFb CAGA inh inconclusive | HepG2 tox-2 23.1µM | CCL64 TGFb inh inconclusive | TGFb COP inh inactive
NC(=S)N=Nc1c(O)n(CCCl)c2ccc(Br)cc12	DT40 TDP1 no CPT 23.1µM, ATXN2 expr inh inconclusive, S2 tox inconclusive, TDP1 cell CPT 16.4µM, TGFb SMAD3 inh inconclusive | TGFb CAGA inh inactive | HepG2 tox-2 inconclusive | CCL64 TGFb inh inconclusive | TGFb COP inh inactive
COCCNc1nc(NCc2cccs2)nc2ccsc12	DT40 TDP1 no CPT 25.9µM, TDP1 cell CPT inconclusive, TGFb SMAD3 inh 12.6µM | TGFb CAGA inh 6.51µM | HepG2 tox-2 inconclusive | CCL64 TGFb inh inconclusive | TGFb COP inh inactive

Source: PubChem BioAssay (National Center for Advancing Translational Sciences (NCATS))
